According to PubChem BioAssay AID1159580 (chemical genetic matrix, 2015):
Among all 5,500 compounds or so, about 2,000 (36%) were called active. About 18% were inconclusive and are not listed. No stated cut-off is given here; in the data, active means normalized growth mostly below about 0.91 (no sharp cut-off); inconclusive means no clear call, values can overlap the other calls; inactive means mostly above about 0.92. The list shows a part of the results.

Test: chemical genetic growth profiling, strain panel (AID 1159580);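 further: tested at 20 µM; growth read once vehicle control cultures reached saturation at 30 °C; 1 = growth at the plate median or of vehicle wells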
Conditions: growth OD

Measured: normalized growth

C=CCN1CC[C@]23c4c5ccc(O)c4OC2C(=O)CC[C@@]3(O)[C@H]1C5 (some centres not stated)
inactive: S. cerevisiae deletion strains, locus YJR075W, strain HOC1, stronger effect = lower value 1 | S. cerevisiae deletion strains, locus YKL009W, strain mrt4, stronger effect = lower value 0.977 | S. cerevisiae deletion strains, locus YKL068W, stronger effect = lower value 0.993 | S. cerevisiae deletion strains, locus YKL085W, strain MDH1 (second series), stronger effect = lower value 1 | S. cerevisiae deletion strains, locus YKL085W, strain MDH1, stronger effect = lower value 1 | S. cerevisiae deletion strains, locus YKL160W, strain elf1, stronger effect = lower value 0.975 | S. cerevisiae deletion strains, locus YKL190W, strain CNB1, stronger effect = lower value 1 | S. cerevisiae deletion strains, locus YKR001C, strain vps1, stronger effect = lower value 0.989 | S. cerevisiae deletion strains, locus YKR026C, strain gcn3, stronger effect = lower value 0.979 | S. cerevisiae deletion strains, locus YKR091W, strain srl3, stronger effect = lower value 0.973 | S. cerevisiae deletion strains, locus YLL001W, strain dnm1, stronger effect = lower value 0.983 | S. cerevisiae deletion strains, locus YLL026W, stronger effect = lower value 0.988 | S. cerevisiae deletion strains, locus YLL041C, strain sdh2, stronger effect = lower value 0.963 | S. cerevisiae deletion strains, locus YLR027C, strain aat2, stronger effect = lower value 0.976 | S. cerevisiae deletion strains, locus YLR039C, strain RIC1, stronger effect = lower value 1 | S. cerevisiae deletion strains, locus YLR058C, strain SHM2, stronger effect = lower value 1.01 | S. cerevisiae deletion strains, locus YLR102C, strain apc9, stronger effect = lower value 0.998 | S. cerevisiae deletion strains, locus YLR113W, strain HOG1, stronger effect = lower value 0.973 | S. cerevisiae deletion strains, locus YLR221C, strain rsa3, stronger effect = lower value 0.982 | S. cerevisiae deletion strains, locus YLR258W, strain gsy2, stronger effect = lower value 0.983 | S. cerevisiae deletion strains, locus YLR262C, strain YPT6 (second series), stronger effect = lower value 0.97 | S. cerevisiae deletion strains, locus YLR262C, strain YPT6, stronger effect = lower value 1.04 | S. cerevisiae deletion strains, locus YLR268W, strain sec22, stronger effect = lower value 1.04 | S. cerevisiae deletion strains, locus YLR320W, strain mms22, stronger effect = lower value 0.969 | S. cerevisiae deletion strains, locus YLR330W, strain CHS5, stronger effect = lower value 1.01 | S. cerevisiae deletion strains, locus YLR342W, strain FKS1 (second series), stronger effect = lower value 1.01 | S. cerevisiae deletion strains, locus YLR342W, strain FKS1, stronger effect = lower value 0.962 | S. cerevisiae deletion strains, locus YLR357W, strain rsc2, stronger effect = lower value 0.939 | S. cerevisiae deletion strains, locus YLR370C, strain arc18, stronger effect = lower value 0.973 | S. cerevisiae deletion strains, locus YLR371W, strain rom2, stronger effect = lower value 0.976 | S. cerevisiae deletion strains, locus YLR384C, strain iki3, stronger effect = lower value 0.963 | S. cerevisiae deletion strains, locus YLR418C, strain cdc73, stronger effect = lower value 0.999 | S. cerevisiae deletion strains, locus YML016C, strain PPZ1, stronger effect = lower value 1.01 | S. cerevisiae deletion strains, locus YML032C, strain rad52, stronger effect = lower value 1.02 | S. cerevisiae deletion strains, locus YML120C, strain ndi1, stronger effect = lower value 0.974 | S. cerevisiae deletion strains, locus YML124C, strain tub3, stronger effect = lower value 0.991 | S. cerevisiae deletion strains, locus YMR058W, strain fet3, stronger effect = lower value 0.98 | S. cerevisiae deletion strains, locus YMR078C, strain ctf18, stronger effect = lower value 1 | S. cerevisiae deletion strains, locus YMR125W, strain sto1, stronger effect = lower value 0.936 | S. cerevisiae deletion strains, locus YMR129W, stronger effect = lower value 0.954 | S. cerevisiae deletion strains, locus YMR205C, strain PFK2, stronger effect = lower value 0.979 | S. cerevisiae deletion strains, locus YMR223W, strain ubp8, stronger effect = lower value 0.99 | S. cerevisiae deletion strains, locus YMR231W, strain pep5, stronger effect = lower value 0.977 | S. cerevisiae deletion strains, locus YMR263W, strain SAP30, stronger effect = lower value 1.02 | S. cerevisiae deletion strains, locus YMR307W, strain GAS1, stronger effect = lower value 1.05 | S. cerevisiae deletion strains, locus YNL067W, strain RPL9B, stronger effect = lower value 1.02 | S. cerevisiae deletion strains, locus YNL071W, strain lat1, stronger effect = lower value 0.956 | S. cerevisiae deletion strains, locus YNL128W, strain TEP1, stronger effect = lower value 1.01 | S. cerevisiae deletion strains, locus YNL153C, strain GIM3, stronger effect = lower value 1.02 | S. cerevisiae deletion strains, locus YNL183C, strain NPR1, stronger effect = lower value 0.941 | S. cerevisiae deletion strains, locus YNL209W, strain ssb2, stronger effect = lower value 0.945 | S. cerevisiae deletion strains, locus YNL233W, strain BNI4, stronger effect = lower value 1.03 | S. cerevisiae deletion strains, locus YNL248C, strain rpa49, stronger effect = lower value 0.948 | S. cerevisiae deletion strains, locus YNL250W, strain rad50, stronger effect = lower value 0.988 | S. cerevisiae deletion strains, locus YNL271C, strain bni1, stronger effect = lower value 0.998 | S. cerevisiae deletion strains, locus YNL298W, strain CLA4, stronger effect = lower value 1.01 | S. cerevisiae deletion strains, locus YNL307C, strain MCK1, stronger effect = lower value 0.996 | S. cerevisiae deletion strains, locus YNL322C, strain KRE1 (second series), stronger effect = lower value 0.927 | S. cerevisiae deletion strains, locus YNL322C, strain KRE1, stronger effect = lower value 1 | S. cerevisiae deletion strains, locus YNR049C, strain mso1, stronger effect = lower value 0.973 | S. cerevisiae deletion strains, locus YNR052C, strain pop2, stronger effect = lower value 1 | S. cerevisiae deletion strains, locus YOL006C, strain TOP1, stronger effect = lower value 1.07 | S. cerevisiae deletion strains, locus YOL012C, strain htz1 0.779 | S. cerevisiae deletion strains, locus YOL147C, strain pex11, stronger effect = lower value 0.996 | S. cerevisiae deletion strains, locus YOR001W, strain rrp6, stronger effect = lower value 0.97 | S. cerevisiae deletion strains, locus YOR061W, strain CKA2, stronger effect = lower value 1.02 | S. cerevisiae deletion strains, locus YOR069W, strain VPS5, stronger effect = lower value 1.01 | S. cerevisiae deletion strains, locus YOR070C, strain gyp1, stronger effect = lower value 0.964 | S. cerevisiae deletion strains, locus YOR080W, strain dia2, stronger effect = lower value 0.969 | S. cerevisiae deletion strains, locus YOR083W, strain WHI5, stronger effect = lower value 0.979 | S. cerevisiae deletion strains, locus YOR106W, strain vam3, stronger effect = lower value 0.948 | S. cerevisiae deletion strains, locus YOR136W, strain idh2, stronger effect = lower value 0.995 | S. cerevisiae deletion strains, locus YOR144C, strain elg1, stronger effect = lower value 1 | S. cerevisiae deletion strains, locus YOR184W, strain ser1, stronger effect = lower value 0.998 | S. cerevisiae deletion strains, locus YOR231W, strain MKK1, stronger effect = lower value 0.994 | S. cerevisiae deletion strains, locus YOR265W, strain rbl2, stronger effect = lower value 0.983 | S. cerevisiae deletion strains, locus YOR270C, strain vph1, stronger effect = lower value 0.935 | S. cerevisiae deletion strains, locus YOR290C, strain snf2, stronger effect = lower value 0.968 | S. cerevisiae deletion strains, locus YOR316C, strain cot1, stronger effect = lower value 0.994 | S. cerevisiae deletion strains, locus YPL051W, strain arl3, stronger effect = lower value 0.983 | S. cerevisiae deletion strains, locus YPL055C, strain LGE1, stronger effect = lower value 1.01 | S. cerevisiae deletion strains, locus YPL078C, strain atp4, stronger effect = lower value 0.968 | S. cerevisiae deletion strains, locus YPL106C, strain sse1, stronger effect = lower value 0.957 | S. cerevisiae deletion strains, locus YPL240C, strain hsp82, stronger effect = lower value 0.965 | S. cerevisiae deletion strains, locus YPL241C, strain CIN2, stronger effect = lower value 1.01 | S. cerevisiae deletion strains, locus YPL256C, strain CLN2, stronger effect = lower value 0.979 | S. cerevisiae deletion strains, locus YPR119W, strain clb2, stronger effect = lower value 1 | S. cerevisiae deletion strains, locus YPR141C, strain kar3, stronger effect = lower value 0.996 | S. cerevisiae deletion strains, locus YPR163C, strain tif3, stronger effect = lower value 0.996 | S. cerevisiae deletion strains, locus YPR167C, strain met16, stronger effect = lower value 1 | S. cerevisiae deletion strains, strain wtn01, stronger effect = lower value 1.01 | S. cerevisiae strains, strain wild type, stronger effect = lower value 1.01
